# Data taken from PubChem BioAssay (Tox21).
# “And” between values parts separate entries of the source, which are not always exact repeats. Equal values may be shown once. Inconclusive results are not listed. Entries that show only a call come without a potency. The source made the active and inactive calls. Calls follow the shape of the dose curve; as a rule, active = well fitted cell-killing curve with a large enough effect in the repeat runs; inconclusive = weak or mixed curves, or effect the other way; inactive = flat fitted curve, though single readings scatter.
# Test: cAMP Responsive Elements (CRE) small molecule antagonists, cell-based qHTS assay: qHTS cell viability counter screen (AID 2060913); also: nearly all actives have a fitted effect of over 40% in size
# Settings: CRE-bla HEK293T viability, CellTiter-Glo luminescence, 5 h; series mostly up to 92.4 µM
# In short: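 Cytotoxicity counter screen multiplexed with the CRE-bla antagonist read: HEK293T cells in DMEM with dialyzed FBS and 25 mM HEPES were treated 3 hrs under 0.25 uM final NKH477, then viability measured by CellTiter-Glo luminescence.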
# Potency is read from the fitted curve at half-maximal effect.
row,SMILES,Potency
1,CNC(=O)Oc1ccc(N(C)C)c(C)c1,inactive
2,CCC(C(N)=O)N1CCCC1=O (stereo not drawn),inactive
3,CN1C[C@H](CNC(=O)OCc2ccccc2)C[C@@H]2c3cccc4c3c(cn4C)C[C@H]21,inactive
4,COP(=S)(OC)Oc1ccc([N+](=O)[O-])c(C)c1,inactive
5,CCC(=O)O[C@@H]1C=C2CCC3C(CCC4(C)C3CC[C@@H]4OC(=O)CC)C2CC1 (stereo partly drawn),inactive
6,CCC(C)C(C)(COC(N)=O)COC(N)=O (stereo not drawn),inactive
7,CCCN(CCC)c1c([N+](=O)[O-])cc(C(C)C)cc1[N+](=O)[O-],inactive
8,N#Cc1ccccc1Cl,inactive
9,Brc1cccc(-c2ccccc2)c1,inactive
10,CN(C)C(=S)SSC(=S)N(C)C,12 µM (active) and 9.69 µM (active) and 7.5 µM (active)
11,COc1ccccc1N1CCNCC1,inactive
12,CC(C)(C)C(=O)CCl,inactive
13,C(COCC1CO1)OCC1CO1 (stereo not drawn),inactive
14,ClC1=C(Cl)C2(Cl)C3C(Cl)C=CC3C1(Cl)C2(Cl)Cl (stereo not drawn),inactive
15,CCCCCCCCCCCCCC[P+](CCCCCC)(CCCCCC)CCCCCC (tested in a mixture with another compound),24.3 µM (active)
16,Nc1ccc(Cl)cc1C(=O)c1ccccc1,inactive
17,C[C@H]1CNCCc2ccc(Cl)cc21,inactive
18,COc1nc(C)nc(NC(=O)NS(=O)(=O)c2ccccc2Cl)n1,inactive
19,CCOC(=O)Nc1cccc(OC(=O)Nc2ccccc2)c1,inactive
20,CC1=C2C[C@H]3[C@@H](CC=C4C[C@@H](O)CC[C@@]43C)[C@@H]2CC[C@]12O[C@@H]1C[C@H](C)CN[C@H]1[C@H]2C,inactive

row,SMILES,Potency
1,c1cc2c3c(cccc3c1)CC2,inactive
2,CC1(C)C(=O)NC(=O)NC1=O,inactive
3,C[C@]12CC[C@H]3[C@@H](CCC4=CC(=O)CC[C@@H]43)[C@@H]1CC[C@@H]2O,inactive
4,CN1C(=S)CN=C(c2ccccc2)c2cc(Cl)ccc21,inactive
5,CC(=O)CC(c1ccc(Cl)cc1)c1c(O)c2ccccc2oc1=O (stereo not drawn),inactive
6,C=CC(N)=O,inactive
7,[Cl-].[Cl-].[Cl-].[Fe+3],inactive
8,Cc1ccc(N)cc1C,inactive
9,NC(=O)CN1CCCC1=O,inactive
10,CC(C)CCCCCOC(=O)c1ccccc1C(=O)OCCCCCC(C)C,inactive
11,O=CC(Br)(Br)Br,inactive
12,O=S(=O)(c1ccc(O)cc1)c1ccc(O)cc1,inactive
13,CCCC(C)(COC(N)=O)COC(N)=O,inactive
14,O=C(O)CF,inactive
15,OCC1CO1 (stereo not drawn),inactive
16,CC[C@H](C)[C@H]1O[C@]2(C=C[C@@H]1C)C[C@@H]1C[C@@H](C/C=C(\C)[C@@H](O[C@H]3C[C@H](OC)[C@@H](O[C@H]4C[C@H](OC)[C@@H](NC)[C@H](C)O4)[C@H](C)O3)[C@@H](C)/C=C/C=C3\CO[C@@H]4[C@H](O)C(C)=C[C@@H](C(=O)O1)[C@]34O)O2,15.4 µM (active)
17,CCOP(=S)(OCC)SCCSCC,inactive
18,O=C(O)CC[N+](=O)[O-],inactive
19,Cc1cccc(N)c1C,inactive

# Test: cAMP Responsive Elements (CRE) small molecule agonists, cell-based qHTS assay: qHTS cell viability counter screen (AID 2060914); also: nearly all actives have a fitted effect of over 50% in size
# Settings: CRE-bla HEK293T viability, CellTiter-Glo luminescence, 5 h; series mostly up to 92.4 µM
# In short: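 Luminescence read-out (CellTiter-Glo, 30 min RT) of ATP-based viability in CRE-bla HEK 293T cells, run in the same wells as the β-lactamase reporter assay after 3 h compound treatment at 37 °C.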
row,SMILES,Potency
1,CNC(=O)Oc1ccc(N(C)C)c(C)c1,inactive
2,CCC(C(N)=O)N1CCCC1=O (stereo not drawn),inactive
3,CN1C[C@H](CNC(=O)OCc2ccccc2)C[C@@H]2c3cccc4c3c(cn4C)C[C@H]21,inactive
4,COP(=S)(OC)Oc1ccc([N+](=O)[O-])c(C)c1,inactive
5,CCC(=O)O[C@@H]1C=C2CCC3C(CCC4(C)C3CC[C@@H]4OC(=O)CC)C2CC1 (stereo partly drawn),inactive
6,CCC(C)C(C)(COC(N)=O)COC(N)=O (stereo not drawn),inactive
7,CCCN(CCC)c1c([N+](=O)[O-])cc(C(C)C)cc1[N+](=O)[O-],inactive
8,N#Cc1ccccc1Cl,inactive
9,Brc1cccc(-c2ccccc2)c1,inactive
10,CN(C)C(=S)SSC(=S)N(C)C,12 µM (active) and 27.3 µM (active) and 16.8 µM (active)
11,COc1ccccc1N1CCNCC1,inactive
12,CC(C)(C)C(=O)CCl,inactive
13,C(COCC1CO1)OCC1CO1 (stereo not drawn),inactive
14,ClC1=C(Cl)C2(Cl)C3C(Cl)C=CC3C1(Cl)C2(Cl)Cl (stereo not drawn),inactive
15,CCCCCCCCCCCCCC[P+](CCCCCC)(CCCCCC)CCCCCC (tested in a mixture with another compound),21.7 µM (active)
16,Nc1ccc(Cl)cc1C(=O)c1ccccc1,inactive
17,C[C@H]1CNCCc2ccc(Cl)cc21,inactive
18,COc1nc(C)nc(NC(=O)NS(=O)(=O)c2ccccc2Cl)n1,inactive
19,CCOC(=O)Nc1cccc(OC(=O)Nc2ccccc2)c1,inactive
20,CC1=C2C[C@H]3[C@@H](CC=C4C[C@@H](O)CC[C@@]43C)[C@@H]2CC[C@]12O[C@@H]1C[C@H](C)CN[C@H]1[C@H]2C,inactive

row,SMILES,Potency
1,c1cc2c3c(cccc3c1)CC2,inactive
2,CC1(C)C(=O)NC(=O)NC1=O,inactive
3,C[C@]12CC[C@H]3[C@@H](CCC4=CC(=O)CC[C@@H]43)[C@@H]1CC[C@@H]2O,inactive
4,CN1C(=S)CN=C(c2ccccc2)c2cc(Cl)ccc21,inactive
5,CC(=O)CC(c1ccc(Cl)cc1)c1c(O)c2ccccc2oc1=O (stereo not drawn),inactive
6,C=CC(N)=O,inactive
7,[Cl-].[Cl-].[Cl-].[Fe+3],inactive
8,Cc1ccc(N)cc1C,inactive
9,NC(=O)CN1CCCC1=O,inactive
10,CC(C)CCCCCOC(=O)c1ccccc1C(=O)OCCCCCC(C)C,inactive
11,O=CC(Br)(Br)Br,inactive
12,O=S(=O)(c1ccc(O)cc1)c1ccc(O)cc1,inactive
13,CCCC(C)(COC(N)=O)COC(N)=O,inactive
14,O=C(O)CF,inactive
15,OCC1CO1 (stereo not drawn),inactive
16,CC[C@H](C)[C@H]1O[C@]2(C=C[C@@H]1C)C[C@@H]1C[C@@H](C/C=C(\C)[C@@H](O[C@H]3C[C@H](OC)[C@@H](O[C@H]4C[C@H](OC)[C@@H](NC)[C@H](C)O4)[C@H](C)O3)[C@@H](C)/C=C/C=C3\CO[C@@H]4[C@H](O)C(C)=C[C@@H](C(=O)O1)[C@]34O)O2,19.3 µM (active)
17,CCOP(=S)(OCC)SCCSCC,inactive
18,O=C(O)CC[N+](=O)[O-],inactive
19,Cc1cccc(N)c1C,inactive
